# Measured values reported in PubChem BioAssay (NCATS).
# “And” between values parts separate entries of the source, which are not always exact repeats. Equal entries are not always repeated. Records with an inconclusive call do not appear. Where a call stands in place of a potency, no number is given. Unmarked numbers belong to inactive results. The source made the active and inactive calls. Unless noted, calls come from the whole dose curve; as a rule, active = well fitted curve in the direction sought with a large enough effect; inconclusive = small, poorly fitted or top-dose-only effect, or another doubt; inactive = no such curve, though single readings can be large; an effect the other way counts as inactive or inconclusive.
# Experiments:
# [1] = target: Cellular tumor antigen p53 (Homo sapiens) (UniProt P04637); assay: Primary qHTS for small molecule compounds that upregulate eGFP-tagged delta133p53alpha (in N-terminal) cells. (AID 2060322); details: NCI-H358 eGFP-delta133p53alpha fluorescence, 24 h; activation: active compounds read high;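 note: cells pre-induced with doxycycline then dosed without doxycycline; series mostly up to about 56 µM; nearly all actives have a fitted effect of over 75% in size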
# Procedure, shortened: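 NCI-H358 cells pre-induced 24 h with 10 ng/ml doxycycline for eGFP-delta133p53alpha, plated dox-free and exposed 24 h at 37C to titrated compounds. Fixed, Hoechst-stained; gated GFP peak intensity by laser scanning cytometry, normalized to DMSO (0%) and 57.5 uM 5-azacytidine (100%).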
# [2] = target: Cellular tumor antigen p53 (Homo sapiens) (UniProt P04637); assay: Primary qHTS for small molecule compounds that upregulate eGFP-tagged delta133p53alpha (in C-terminal) cells. (AID 2060324)
# Procedure, shortened: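 Readout: filtered GFP peak intensity of gated cells (laser scanning cytometer), normalized plate-wise to intraplate controls, DMSO wells = 0% activity. Cells: NCI-H358 D133p53a-eGFP, dox 100 ng/ml 24 h beforehand, then compound 24 h, 37 °C.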
# [3] = target: Aldehyde dehydrogenase, mitochondrial (Homo sapiens) (UniProt P05091); assay: qHTS for Inhibitors of the Aldehyde Dehydrogenase Family (ALDH2) Validation screens (AID 2061302; active = well fitted inhibition curve with a large enough effect; title and protocol of this record describe different tests)
# [4] = target: Retinaldehyde dehydrogenase 3 (Homo sapiens) (UniProt P47895); assay: qHTS for Inhibitors of the Aldehyde Dehydrogenase Family (ALDH1A3) Validation screen (AID 2061312); note: nearly all actives have a fitted effect of over 45% in size
# [5] = BET inhibitor-based combinations targeting novel dependencies in MECOM-rearranged (r) AML: SET-2 cell line (AID 2202231); details: SET-2 AML cells viability, CellTiter-Glo luminescence, 48 h; viability: active compounds read low, concentration not given here; note: nearly all actives have a fitted effect of over 35% in size; note: potency is the fitted concentration of half-maximal effect
# Procedure, shortened: (§1)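 Luminescent ATP readout (CellTiter-Glo) after 48 hr drug exposure gives viability. Curves span 11 concentrations and are normalized to DMSO and empty wells. Activity is reported as area under the curve and its Z-transform within each cell line.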
# [6] = BET inhibitor-based combinations targeting novel dependencies in MECOM-rearranged (r) AML: OCI-AML3 cell line (AID 2202232); details: Potency: OCI-AML3 viability; note: nearly all actives have a fitted effect of over 35% in size; note: potency is the fitted concentration of half-maximal effect
# Procedure, shortened: as §1
# [7] = BET inhibitor-based combinations targeting novel dependencies in MECOM-rearranged (r) AML: MV-4-11 cell line (AID 2202233); note: nearly all actives have a fitted effect of over 45% in size; note: potency is the fitted concentration of half-maximal effect
# Procedure, shortened: (§2)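 Luminescent ATP readout (CellTiter-Glo, 15 min at room temperature) after 48 hr drug exposure gave viability. Dose-response curves, normalized to DMSO and empty-well controls, were summarized as area under the curve and its mean-centred Z-score.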
# [8] = BET inhibitor-based combinations targeting novel dependencies in MECOM-rearranged (r) AML: HNT-34 cell line (AID 2202234); note: nearly all actives have a fitted effect of over 35% in size; note: potency is the fitted concentration of half-maximal effect
# Procedure, shortened: as §2
# [9] = BET inhibitor-based combinations targeting novel dependencies in MECOM-rearranged (r) AML: UCSD-AML1 cell line (AID 2202235); note: series mostly up to about 46 µM; nearly all actives have a fitted effect of over 40% in size
# Procedure, shortened: as §2
# [10] = BET inhibitor-based combinations targeting novel dependencies in MECOM-rearranged (r) AML: AML-191 cell line (AID 2202236; note: nearly all actives have a fitted effect of over 35% in size)
# Procedure, shortened: as §1
# [11] = target: Retinaldehyde dehydrogenase 3 (Homo sapiens) (UniProt P47895); assay: qHTS for Inhibitors of the Aldehyde Dehydrogenase Family (ALDH1A3) Primary screen (AID 2061315)
# Sequence of Cellular tumor antigen p53 (Homo sapiens) (P04637 whole entry, looked up): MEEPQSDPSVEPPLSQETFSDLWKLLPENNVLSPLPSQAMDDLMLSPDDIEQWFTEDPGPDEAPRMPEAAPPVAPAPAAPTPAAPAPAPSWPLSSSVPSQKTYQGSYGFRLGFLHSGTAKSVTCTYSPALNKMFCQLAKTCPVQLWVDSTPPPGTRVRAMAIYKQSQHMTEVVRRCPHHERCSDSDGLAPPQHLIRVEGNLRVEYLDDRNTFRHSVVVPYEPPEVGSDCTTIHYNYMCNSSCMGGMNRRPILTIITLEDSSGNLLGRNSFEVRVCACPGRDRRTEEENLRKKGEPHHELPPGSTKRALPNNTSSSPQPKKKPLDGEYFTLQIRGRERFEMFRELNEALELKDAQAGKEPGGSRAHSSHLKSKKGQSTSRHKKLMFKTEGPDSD
structure (smiles),measurement,setting,value
OC[C@H]1O[C@@H](n2cnc3c(NC4CCCCC4)ncnc32)[C@H](O)[C@@H]1O,activation,[1],5.46%
same,Potency,[2],inactive
same,Potency,[3],inactive
same,Potency,[4],inactive
CCCn1c(=O)[nH]c(=O)c2[nH]cnc21,activation,[1],24.9%
same,Potency,[2],inactive
same,Potency,[3],inactive
same,Potency,[4],inactive
CC(C)NC[C@H](O)COc1cccc2[nH]ccc12,activation,[1],15.4%
same,Potency,[2],inactive
same,Potency,[3],inactive
same,Potency,[4],inactive
COc1cccc(OC)c1OCCNCC1CSc2ccccc2O1 (stereo not drawn),activation,[1],20.5%
same,Potency,[2],inactive
same,Potency,[3],inactive
same,Potency,[4],inactive
Nc1nc2c(nc(Br)n2C2OC3COP(=O)(O)O[C@@H]3C2O)c(=O)[nH]1 (stereo partly drawn),activation,[1],29.4%
same,Potency,[2],inactive
same,Potency,[3],inactive
same,Potency,[4],inactive
Clc1ccccc1C(c1ccccc1)(c1ccccc1)n1ccnc1,activation,[1],-9.6% and -24.2%
same,Potency,[2],inactive
same,Potency,[3],inactive
same,Potency,[4],inactive
same,Potency,[5],18.6 µM (active)
same,Potency,[6],16.6 µM (active)
same,Potency,[7],18.6 µM (active)
same,Potency,[8],18.6 µM (active)
OCC1O[C@H](O)C(Cl)C(O)C1O (stereo partly drawn),activation,[1],-8.54%
same,Potency,[2],inactive
same,Potency,[3],inactive
same,Potency,[4],inactive
CN(C)c1nc(N)c(C(=O)N=C(N)N)nc1Cl,activation,[1],-52.6%
same,Potency,[2],inactive
same,Potency,[3],inactive
same,Potency,[4],inactive
C[C@]12C[C@H](O)[C@H]3[C@@H](CCC4=CC(=O)CC[C@@]43C)[C@@H]1CC[C@@H]2C(=O)CO,activation,[1],-5.02% and -5.37%
same,Potency,[2],inactive
same,Potency,[3],inactive
same,Potency,[4],inactive
CCCCCCCCCCCCCCCC(=O)OC(CC(=O)O)C[N+](C)(C)C (stereo not drawn),activation,[1],-11.1%
same,Potency,[2],inactive
same,Potency,[3],inactive
same,Potency,[4],inactive
COc1cc(CNC(=O)CCCCCCC(C)C)ccc1O,activation,[1],0.736%
same,Potency,[2],inactive
same,Potency,[3],inactive
same,Potency,[4],inactive
CCOC(=O)N1CCC(=C2c3ccc(Cl)cc3CCc3cccnc32)CC1,activation,[1],20.9% and 5.49%
same,Potency,[2],inactive
same,Potency,[3],inactive
same,Potency,[4],inactive
CNCCC(Oc1ccccc1C)c1ccccc1 (stereo not drawn),activation,[1],-12.7%
same,Potency,[2],inactive
same,Potency,[3],inactive
same,Potency,[4],inactive
CN(CC[C@@H](Oc1ccc(C(F)(F)F)cc1)c1ccccc1)CC(=O)O,activation,[1],2.22%
same,Potency,[2],inactive
same,Potency,[3],inactive
same,Potency,[4],inactive
CCCNCC(O)COc1ccccc1C(=O)CCc1ccccc1 (stereo not drawn),activation,[1],15% and -5.02% and 3.52%
same,Potency,[2],inactive
same,Potency,[3],inactive
same,Potency,[4],inactive
same,viability,[5],84.2%
CC(C)(C)NCC(O)c1ccc(O)c(CO)c1 (stereo not drawn),activation,[1],-7.9% and 9.21% and -24.1%
same,Potency,[2],inactive
same,Potency,[3],inactive
same,Potency,[4],inactive
same,viability,[5],115%
same,Potency,[6],inactive
same,Potency,[7],inactive
same,Potency,[8],inactive
same,Potency,[9],inactive
same,Potency,[10],inactive
C[C@H](O)C(=O)C1=Nc2c(nc(N)[nH]c2=O)NC1,activation,[1],-8.4%
same,Potency,[2],inactive
same,Potency,[3],inactive
same,Potency,[4],inactive
O=S(=O)(c1cccc2c(Cl)cccc12)N1CCCNCC1,activation,[1],-18.2%
same,Potency,[2],inactive
same,Potency,[3],inactive
same,Potency,[4],inactive
O=C(CCCCCN1CCN(c2ccccc2-c2ccccc2)CC1)NC1CCCc2ccccc21 (stereo not drawn),activation,[1],-20.9%
same,Potency,[2],inactive
same,Potency,[3],inactive
same,Potency,[4],inactive
CCCn1c(=O)c2c(ncn2C)n(CCC)c1=O,activation,[1],-49.6%
same,Potency,[2],inactive
same,Potency,[3],inactive
same,Potency,[4],inactive
COC(=O)C(C)(N)Cc1ccc(O)cc1 (stereo not drawn),activation,[1],-5.7%
same,Potency,[2],inactive
same,Potency,[3],inactive
same,Potency,[4],inactive
O=C1/C(=C/c2ccsc2)CC/C1=C\c1cccs1,activation,[1],14.3%
same,Potency,[2],inactive
same,Potency,[3],inactive
same,Potency,[4],inactive
NCCCC(=O)O,activation,[1],-3.84%
same,Potency,[2],inactive
same,Potency,[3],inactive
same,Potency,[4],inactive
CCCCCCCCCCC/C=C\C(C)(C)/C=C\CCCC(=O)O,activation,[1],-22.9%
same,Potency,[2],inactive
same,Potency,[3],inactive
same,Potency,[4],inactive
N[C@@H](Cc1ccc(O)c(I)c1)C(=O)O,activation,[1],-4.51%
same,Potency,[2],inactive
same,Potency,[3],inactive
same,Potency,[4],inactive
Nc1ncnc2c1ncn2C1CCCO1 (stereo not drawn),activation,[1],9.27%
same,Potency,[2],inactive
same,Potency,[3],inactive
same,Potency,[4],inactive
C=C1C[C@@]23CC[C@H]4[C@@](C)(CCC[C@@]4(C)C(=O)O)[C@@H]2CC[C@]1(O)C3,activation,[1],9.04%
same,Potency,[2],inactive
same,Potency,[3],inactive
same,Potency,[4],inactive
CC(CCc1ccccc1)NCC(O)c1ccc(O)c(C(N)=O)c1 (stereo not drawn),activation,[1],11.5% and 18%
same,Potency,[2],inactive
same,Potency,[3],inactive
same,Potency,[4],inactive
same,Potency,[11],inactive
c1ccc2nc(C3=NCCN3)ccc2c1,activation,[1],5.83%
same,Potency,[2],inactive
same,Potency,[3],inactive
same,Potency,[4],inactive
